Drawing on PubChem BioAssay, this text covers composite z-score, composite Z-score and z-score for eight molecules.

Calls of active or inactive are those of the source.

The target of one test is Albumin (Bos taurus) (UniProt P02769). Kind of test: compounds binding labelled BSA control protein – biochemical, small-molecule microarray, Alexa647 label, 635/667 nm fluorescence, artefact control for SMM control protein annotation, profiling panel (AID 1118).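 Note: score merges 667 nm emission intensity and signal-to-noise per printed compound spot.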 The conditions noted are these: BSA-A647 binding, fluorescence 635 nm, higher = more signal.
Chain of Albumin (Bos taurus) (P02769 whole entry, looked up): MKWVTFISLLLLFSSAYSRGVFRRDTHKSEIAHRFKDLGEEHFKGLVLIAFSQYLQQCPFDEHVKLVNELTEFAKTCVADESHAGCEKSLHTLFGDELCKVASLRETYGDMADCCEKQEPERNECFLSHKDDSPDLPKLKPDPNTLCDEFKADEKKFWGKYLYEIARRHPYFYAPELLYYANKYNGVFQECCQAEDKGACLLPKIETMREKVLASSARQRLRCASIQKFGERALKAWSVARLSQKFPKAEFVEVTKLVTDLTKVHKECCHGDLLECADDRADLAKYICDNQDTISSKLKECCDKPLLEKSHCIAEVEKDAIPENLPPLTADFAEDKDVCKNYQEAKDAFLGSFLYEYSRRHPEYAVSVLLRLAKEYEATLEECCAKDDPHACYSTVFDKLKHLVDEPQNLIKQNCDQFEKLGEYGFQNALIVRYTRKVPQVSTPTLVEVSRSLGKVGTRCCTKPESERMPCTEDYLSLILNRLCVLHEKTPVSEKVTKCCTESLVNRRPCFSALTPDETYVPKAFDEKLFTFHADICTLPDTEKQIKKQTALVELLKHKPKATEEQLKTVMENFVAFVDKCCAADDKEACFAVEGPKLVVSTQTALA
A short description of test [1]: probe aXIP binding to arrayed compounds – biochemical, NeuroSMM set, 635/667 nm fluorescence, primary screen (AID 1119).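 Note: probe is the protein aXip251-270 applied at 1 µg/mL to compound-printed slides; binding of probe to printed compounds measured as 667 nm fluorescence plus signal to noise.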 Conditions: small-molecule microarray, higher = more signal, called active from +8 up or from −8 down.
Test [2] in a line: probe aNOTCH3 binding on compound microarray – biochemical, small-molecule microarray, 635/667 nm fluorescence, primary screen (AID 1120).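 Note: probe is a biotin-tagged antibody raised against NOTCH3 rather than NOTCH3 protein; score merges spot fluorescence near 667 nm with spot signal to noise.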 The conditions noted are these: higher = more signal.
Test [3] is described as follows: probe aNOTCH2 binding on compound microarray – biochemical, small-molecule microarray, 635/667 nm fluorescence, primary screen (AID 1121).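 Note: score merges feature fluorescence read at 667 nm with its signal to noise.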 Conditions: higher = more signal.
Test [4] has as its target Carbonic anhydrase 2 (Homo sapiens) (UniProt P00918). Kind of test: compounds binding carbonic anhydrase 2 – biochemical, small-molecule microarray, Alexa647-labelled CAII, profiling panel (AID 1122). Conditions: CAII-A647 binding fluorescence, higher = more signal.
A short description of test [5]: COS7 lysate on small-molecule microarray, probe aHis, 635 nm (AID 1123).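 Note: z-score combines 667nm fluorescence intensity with signal-to-noise per printed compound spot.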 Conditions: COS7 cell lysate, fluorescence, higher = more signal.
Test [6] is described as follows: probe aLAP1 signal on lysate-treated microarray – cell lysate, small-molecule microarray, COS7 lysate, primary screen (AID 1124).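 Note: lysate comes from COS7 cells expressing LAP1 and is applied at 0.3 µg/mL; score merges spot fluorescence near 667 nm with signal-to-noise over triplicate slides.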 Conditions: probe aLAP1, fluorescence, higher = more signal.
A further test relates to Sam68 (KHDRBS1). Kind of test: compounds binding KHDRBS1 protein – biochemical, small-molecule microarray, 635 nm fluorescence, primary screen (AID 1125).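 Note: score merges 667 nm channel intensity with signal to noise over triplicate slides.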 Conditions: higher = more signal.
Test [7] has as its system Chordin-like protein 2 (CHRDL2). Kind of test: compounds binding chordin-like 2 – biochemical, small-molecule microarray, 635 nm fluorescence, primary screen (AID 1126).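 Note: printed compound slides probed with Chrdl2 protein at 4 µg/mL for 1 h at 4 C; score merges 667 nm emission intensity with signal to noise over three replicate slides.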 Conditions: fluorescence 635 nm, higher = more signal.
Test [8] addresses Concanavalin-A (Canavalia ensiformis) (UniProt P02866). In words: compounds binding concanavalin A lectin – biochemical, small-molecule microarray, Alexa647 label, 635 nm, artefact control for SMM control protein annotation, primary screen (AID 1127).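 Note: z combines 667 nm emission intensity with signal-to-noise across three replicate slides.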 Conditions: ConA-A647 binding fluorescence, higher = more signal.
A short description of test [9]: compounds binding Alexa647 anti-His antibody – biochemical, small-molecule microarray, 635 nm fluorescence, artefact control for SMM control protein annotation, primary screen (AID 1128).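 Note: score merges feature fluorescence with signal-to-noise for each printed compound spot.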 The conditions noted are these: higher = more signal.
Test [10] deals with Human papillomavirus type 1a E7 protein (residues 1-88). In words: HPV1a E7 small-molecule binders, primary screen, biochemical, small-molecule microarray, residues 1-88, 635 nm (AID 1129). Conditions: small-molecule microarray binding, fluorescence 635 nm; higher = more signal.
For test [11], the target named is Focal adhesion kinase 1 (Homo sapiens) (UniProt Q05397). In words: PTK2 protein binding on printed compound slides – biochemical, small-molecule microarray, 635/667 nm fluorescence, BSA, DTT, primary screen (AID 1130).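 Note: composite of spot emission at 667 nm and signal to noise over triplicate slides.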 Conditions: 635 nm fluorescence, higher = more signal.
Chain of Focal adhesion kinase 1 (Homo sapiens) (Q05397 whole entry, looked up): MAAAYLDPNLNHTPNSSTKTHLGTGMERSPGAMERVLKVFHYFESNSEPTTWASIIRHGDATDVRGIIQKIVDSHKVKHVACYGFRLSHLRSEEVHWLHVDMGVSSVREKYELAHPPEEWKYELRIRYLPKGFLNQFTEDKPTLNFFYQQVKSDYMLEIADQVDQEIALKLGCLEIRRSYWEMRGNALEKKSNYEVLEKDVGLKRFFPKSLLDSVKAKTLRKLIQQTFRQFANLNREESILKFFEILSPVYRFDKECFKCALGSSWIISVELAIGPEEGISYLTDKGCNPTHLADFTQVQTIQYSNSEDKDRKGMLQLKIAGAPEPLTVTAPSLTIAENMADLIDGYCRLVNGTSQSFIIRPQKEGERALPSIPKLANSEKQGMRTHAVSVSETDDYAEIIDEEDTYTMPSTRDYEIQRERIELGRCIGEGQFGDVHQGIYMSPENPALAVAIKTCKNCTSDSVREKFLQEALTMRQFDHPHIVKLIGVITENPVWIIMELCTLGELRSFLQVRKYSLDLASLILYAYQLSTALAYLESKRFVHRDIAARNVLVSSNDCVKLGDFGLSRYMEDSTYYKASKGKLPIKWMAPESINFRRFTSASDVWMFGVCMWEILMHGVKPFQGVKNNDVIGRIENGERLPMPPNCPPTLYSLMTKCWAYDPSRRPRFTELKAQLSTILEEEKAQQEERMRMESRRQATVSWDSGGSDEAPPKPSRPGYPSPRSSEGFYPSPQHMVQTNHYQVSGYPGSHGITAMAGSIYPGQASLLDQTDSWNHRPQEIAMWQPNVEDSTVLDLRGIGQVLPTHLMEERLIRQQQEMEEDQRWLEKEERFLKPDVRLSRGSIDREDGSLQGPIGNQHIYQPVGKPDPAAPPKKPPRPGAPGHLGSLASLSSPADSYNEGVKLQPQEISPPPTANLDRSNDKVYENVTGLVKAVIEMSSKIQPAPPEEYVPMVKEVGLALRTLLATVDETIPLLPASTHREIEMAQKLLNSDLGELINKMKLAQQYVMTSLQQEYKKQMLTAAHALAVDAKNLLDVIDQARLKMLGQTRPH
The test system of test [12] is Fibrinogen (Alexa647-labelled). In words: Alexa647-fibrinogen binding to printed small molecules – biochemical, small-molecule microarray, 635/667 nm fluorescence, artefact control for SMM control-protein annotation, profiling panel (AID 1131).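 Note: z-score merges 667 nm fluorescence with per-spot signal-to-noise over triplicate slides.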 The conditions noted are these: fibrinogen-A647 binding fluorescence, higher = more signal.
The target of test [13] is Follistatin (Homo sapiens) (UniProt P19883). In words: FST protein binding to printed compounds – biochemical, small-molecule microarray, 635/667 nm fluorescence, primary screen (AID 1132). Conditions: 635 nm fluorescence, higher = more signal.
Chain of Follistatin (Homo sapiens) (P19883 whole entry, looked up): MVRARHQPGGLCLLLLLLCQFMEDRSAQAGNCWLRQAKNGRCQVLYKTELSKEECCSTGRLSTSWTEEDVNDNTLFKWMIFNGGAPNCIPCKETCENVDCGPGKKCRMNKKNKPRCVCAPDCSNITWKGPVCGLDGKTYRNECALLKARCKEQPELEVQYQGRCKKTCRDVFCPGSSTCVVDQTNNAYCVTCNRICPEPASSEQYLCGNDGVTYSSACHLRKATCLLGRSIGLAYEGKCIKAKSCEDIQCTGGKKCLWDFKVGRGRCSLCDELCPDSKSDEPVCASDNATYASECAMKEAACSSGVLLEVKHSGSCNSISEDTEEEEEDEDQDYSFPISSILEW
Test [14] addresses Fibroblast growth factor 2 (Homo sapiens) (UniProt P09038). Kind of test: basic fibroblast growth factor binding to printed compounds – biochemical, small-molecule microarray, 635/667 nm fluorescence, primary screen (AID 1133). The conditions noted are these: FGF2, fluorescence 635/667, higher = more signal.
Test [15] in a line: JC-1 mitochondrial potential readout, lung cancer cells – cell-based, A549, JC-1 fluorescence, basal, 24 h, 100 nL, profiling panel (AID 1138).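 Note: A549 lung adenocarcinoma cells under basal conditions with no added stimulus; test concentration not given here.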 Conditions: higher = more signal.
A further test relates to Lefty1. Kind of test: Lefty1 protein binding to printed compounds – biochemical, small-molecule microarray, 635/667 nm fluorescence, primary screen (AID 1139). The conditions noted are these: fluorescence 635/667, higher = more signal.
For test [16], the system named is wheat germ agglutinin (Triticum aestivum), Alexa647-labelled. Kind of test: Alexa647-WGA lectin binding to printed small molecules – biochemical, small-molecule microarray, 635/667 nm fluorescence, artefact control for SMM control-protein annotation, profiling panel (AID 1140).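 Note: score merges 667 nm feature emission with signal to noise over triplicate slides.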 Conditions: WGA-A647 binding, 635 nm fluorescence, higher = more signal.
Test [17] concerns the target Luciferin 4-monooxygenase (Photinus pyralis) (UniProt P08659). Kind of test: inhibition of purified Photinus pyralis luciferase – biochemical, luminescence, purified enzyme, 2006 set, primary screen (AID 1141).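 Note: cell-free assay with purified firefly luciferase at 100 ng per well in PBS; test concentration not given here.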 The conditions noted are these: purified firefly luciferase, SteadyGlo luminescence, 30 min; higher = more signal, called active from +8 up or from −8 down.

Chain of Luciferin 4-monooxygenase (Photinus pyralis) (P08659 whole entry, looked up): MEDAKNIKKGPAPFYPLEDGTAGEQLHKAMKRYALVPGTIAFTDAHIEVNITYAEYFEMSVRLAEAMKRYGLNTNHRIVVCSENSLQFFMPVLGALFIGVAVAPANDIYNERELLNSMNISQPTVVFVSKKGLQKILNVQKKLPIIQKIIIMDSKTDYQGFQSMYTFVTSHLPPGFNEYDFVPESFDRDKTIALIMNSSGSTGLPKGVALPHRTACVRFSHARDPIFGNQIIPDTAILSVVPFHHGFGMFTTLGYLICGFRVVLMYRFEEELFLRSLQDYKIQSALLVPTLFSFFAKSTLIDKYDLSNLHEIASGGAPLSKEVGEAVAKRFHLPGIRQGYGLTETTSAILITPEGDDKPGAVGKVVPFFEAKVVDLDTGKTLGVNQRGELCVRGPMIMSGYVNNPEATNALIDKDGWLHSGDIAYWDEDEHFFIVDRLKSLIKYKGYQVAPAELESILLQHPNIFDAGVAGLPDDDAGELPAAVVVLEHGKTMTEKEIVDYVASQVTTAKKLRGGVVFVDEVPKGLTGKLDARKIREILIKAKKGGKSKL
Chain of Concanavalin-A (Canavalia ensiformis) (P02866 whole entry, looked up): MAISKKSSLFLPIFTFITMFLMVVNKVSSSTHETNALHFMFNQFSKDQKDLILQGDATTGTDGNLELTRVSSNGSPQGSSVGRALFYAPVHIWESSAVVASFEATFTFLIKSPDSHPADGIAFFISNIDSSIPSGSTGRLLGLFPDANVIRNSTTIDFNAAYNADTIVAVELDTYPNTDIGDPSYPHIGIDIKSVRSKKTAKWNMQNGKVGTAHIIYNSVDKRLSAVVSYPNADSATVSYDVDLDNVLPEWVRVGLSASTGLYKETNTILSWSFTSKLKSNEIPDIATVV
Chain of Fibroblast growth factor 2 (Homo sapiens) (P09038 whole entry, looked up): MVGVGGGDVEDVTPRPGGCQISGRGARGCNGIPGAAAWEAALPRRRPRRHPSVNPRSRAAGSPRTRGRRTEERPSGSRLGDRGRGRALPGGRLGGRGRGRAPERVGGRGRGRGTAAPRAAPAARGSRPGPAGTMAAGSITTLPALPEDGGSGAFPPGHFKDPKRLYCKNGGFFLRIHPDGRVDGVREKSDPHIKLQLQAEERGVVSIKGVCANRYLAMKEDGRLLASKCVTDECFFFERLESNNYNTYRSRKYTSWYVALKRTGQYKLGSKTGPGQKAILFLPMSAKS

For `O=C1C2C=CC(C(O)Cc3ccccc3)N(n3cnnc3)C2C(=O)N1Cc1ccccc1` (stereo not given), the composite z-score in the test with Albumin (Bos taurus) is 1.03; in test [2], 0.206; in [3] it was 0.0248; in [4] it was 0.449; in [5], 1.14; in [6], 0.75. Also, the composite z-score is 0.646 in the test on Sam68 (KHDRBS1); -0.748 in [7]; 0.779 in test [8]; 1.38 in test [9]; 0.396 in [10]; -0.249 in [11]. Also, the composite z-score is 0.573 in [12]; -0.185 in [13]; -0.279 in test [14]; -0.648 in the test on Lefty1; 1.31 in test [16]. Further, the composite Z-score in test [1] is -0.188 (inactive). Moreover, the z-score in [15] was -1.48; in test [17], 0.921 (inactive).

Take `Cc1ccc(S[C@]2(C(=O)NCCCN(C)C)CC(=O)N(Cc3ccccc3C(F)(F)F)[C@@H]2c2ccc(CO)cc2)cc1`: the composite z-score is 0.54 with Albumin (Bos taurus); -0.0639 in [2]; -0.0013 in test [3]; 0.211 in test [4]; 0.0645 in test [5]; -0.41 in [6]. Further, the composite z-score with Sam68 (KHDRBS1) was 0.0809; in test [7], -0.327; in [8], -1.48; in test [9] it was -1.09; in [10] it was -0.935; in [11] it was -0.157. Further, the composite z-score in test [12] is 0.109; in [13], -0.85; in test [14], -0.45; in the test with Lefty1 it was -0.853; in test [16], 0.427. The composite Z-score in [1] is -0.676 (inactive). Besides, the z-score was 0.566 in test [15] and -0.903 (inactive) in [17].

Regarding `CCS[C@H]1[C@@H](C(=O)O)[C@H](c2ccc(C)cc2)N(S(=O)(=O)c2ccc(C)cc2)[C@@H]1CC`, the composite z-score with Albumin (Bos taurus) was 0.804; in [2], 0.372; in [3] it was 0.0431; in test [4], 0.519; in [5] it was 1.77; in test [6], 0.5. The composite z-score in the test on Sam68 (KHDRBS1) is 1.32; in [7], -0.467; in test [8] it was 0.615; in [9], 1.12; in test [10], 1.24; in test [11] it was 0.353. The composite z-score in test [12] was 0.715; in test [13], 0.714; in test [14] it was -0.0028; in the test on Lefty1, -0.0097; in test [16], 0.652. The composite Z-score in test [1] was -0.0164 (inactive). Besides, the values for the z-score in test [15] and in test [17] were -0.223 and 1.16 (inactive), respectively.

Turning to `C=CCOC(=O)[C@@H]1[C@H]2C(=O)O[C@H](c3ccccc3)[C@H](c3ccccc3)N2[C@H](c2ccc(OCCOC(=O)[C@H]3C[C@H]4C(=O)N5CCC[C@H]5C(=O)N4[C@H]3c3ccc(O)cc3)cc2)[C@@]12C(=O)Nc1ccc(I)cc12`, the composite z-score was -1.18 with Albumin (Bos taurus); -0.213 in test [2]; 0.0701 in test [3]; 0.339 in test [4]; 1.58 in test [5]; -0.299 in test [6]. Further, the composite z-score is 1.3 in the test with Sam68 (KHDRBS1); 1.09 in test [7]; 1.13 in [8]; 2.01 in test [9]; 1.19 in [10]; 0.453 in [11]. In addition, the composite z-score in [12] came out at 0.409; in test [13] it was 1.39; in test [14], 1.58; with Lefty1, 1.42; in test [16], 0.497. In addition, the composite Z-score in test [1] was 0.76 (inactive). Further, the z-score was -1.6 in test [15] and -0.376 (inactive) in test [17].

With `COc1cccc(-c2cccc(=O)o2)c1`, the composite z-score is -0.172 with Albumin (Bos taurus); 0.366 in test [2]; 0.38 in [3]; 0.111 in test [4]; 0.175 in test [5]; -0.0345 in test [6]. For the same molecule, the composite z-score in the test on Sam68 (KHDRBS1) was -0.579; in test [7], 0.683; in test [8], -0.664; in test [9], 0.0707; in test [10], -0.0477; in test [11], -0.0753. Also, the composite z-score in test [12] was -0.51; in [13], 0.302; in [14], 0.0278; with Lefty1 it was -0.198; in test [16], 0.143. The composite Z-score in test [1] was 2.41 (inactive). Also, the z-score is -0.376 in test [15] and -0.0346 (inactive) in test [17].

On to `C=CC[C@]1(C(=O)NCCCOC)N=C(c2ccc(OCCCO)cc2)O[C@H]1c1ccccc1CN=[N+]=[N-]`, for which the composite z-score with Albumin (Bos taurus) is 0.782; in [2], 0.119; in test [3] it was -0.0013; in [4], 0.748; in test [5], 2.59; in test [6], 0.298. Also, the composite z-score was 1.14 in the test on Sam68 (KHDRBS1); -0.257 in test [7]; 0.983 in test [8]; 2.44 in [9]; 1.23 in test [10]; 0.932 in [11]. Further, the composite z-score in test [12] was 1; in test [13] it was 1.14; in test [14], 0.564; in the test on Lefty1, -0.0763; in test [16] it was 0.934. Besides, the composite Z-score in test [1] was 0.571 (inactive). Moreover, the z-score in test [15] was 2.04; in test [17], -0.529 (inactive).

In the case of `CO[C@H]1O[C@H](CO)[C@@H](OC(=O)Nc2ccc(Oc3ccccc3)cc2)[C@H](OC(=O)Nc2ccc3c(c2)OCO3)[C@H]1OC(=O)Nc1ccc2c(c1)OCO2`, the composite z-score with Albumin (Bos taurus) was 0.703; in test [2], 0.264; in test [3], 0.0976; in [4], 0.471; in test [5] it was 2.19; in test [6], 0.763. For the same molecule, the composite z-score was 1.3 with Sam68 (KHDRBS1); 0.317 in test [7]; 1.12 in test [8]; 1.83 in test [9]; 1.2 in [10]; 1.29 in test [11]. Further, the composite z-score in [12] worked out at 0.933; in test [13], 1.34; in test [14] it was 0.957; in the test with Lefty1, 1.05; in test [16], 1.18. In test [1], the composite Z-score was 0.705 (inactive). The results for the z-score in [15] and in test [17] were -0.249 and -6.84 (inactive), respectively.

On to `C=CCOC(=O)[C@H]1[C@@H]2C(=O)O[C@@H](c3ccccc3)[C@@H](c3ccccc3)N2[C@@H](c2ccc(OCCOC(=O)[C@H]3C[C@H]4C(=O)N[C@@H](CCCCNC(C)=O)C(=O)N4[C@H]3c3ccc(O)cc3)cc2)[C@]12C(=O)Nc1ccc(I)cc12`, for which the composite z-score is -0.0312 with Albumin (Bos taurus); 0.0876 in [2]; -0.147 in [3]; 0.253 in test [4]; 0.837 in test [5]; 0.0563 in [6]. Also, the composite z-score came to 1.22 with Sam68 (KHDRBS1); 1.25 in test [7]; 1.09 in test [8]; 0.748 in test [9]; 0.885 in test [10]; 0.169 in test [11]. Also, the composite z-score in test [12] came to 0.332; in test [13] it was 1.35; in test [14], 1.46; in the test on Lefty1, 1.42; in test [16], 0.105. In test [1], the composite Z-score was 0.745 (inactive). Besides, the z-score is -0.804 in [15] and -2.16 (inactive) in [17].
